Measurements published in PubChem BioAssay AID504332 (National Center for Advancing Translational Sciences (NCATS), 2011).
In all, about 350,000 compounds went through this assay and about 31,000 (8.9%) were called active. Roughly 15% stayed inconclusive and do not appear here. Only a selection was taken, and actives are over-represented in it overall. Values without a mark were called inactive. The call rests on the fitted dose curve; in most records, active means well fitted inhibition curve with a large enough effect; inconclusive means small, poorly fitted or top-dose-only effect; inactive means no such curve, though single readings can be large or run the other way.

target: Histone-lysine N-methyltransferase EHMT2 (Homo sapiens) (UniProt Q96KQ7); assay: qHTS Assay for Inhibitors of Histone Lysine Methyltransferase G9a; conditions: G9a H3K9 monomethylation, AlphaScreen, 2 h; series mostly up to 102 µM; activity, negative = inhibition: at the top concentration; further: nearly all actives have a fitted effect of over 75% in size
Sequence (Q96KQ7 913-1193 limits assumed): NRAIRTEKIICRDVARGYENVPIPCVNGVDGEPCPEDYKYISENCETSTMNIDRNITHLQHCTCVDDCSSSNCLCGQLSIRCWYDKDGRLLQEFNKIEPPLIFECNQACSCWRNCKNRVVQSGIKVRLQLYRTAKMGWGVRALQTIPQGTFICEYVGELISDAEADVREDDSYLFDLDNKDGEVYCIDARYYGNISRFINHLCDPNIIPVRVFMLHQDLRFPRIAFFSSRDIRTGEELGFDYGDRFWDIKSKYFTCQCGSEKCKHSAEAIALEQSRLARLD
Summary of the method: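 G9a (20 nM) preincubated 15 min RT with compounds, then 500 nM biotinylated H3K9 peptide and 20 uM SAM added; 2 h RT reaction. Monomethyl-H3K9 product detected by AlphaScreen with anti-H3K9me1 antibody, streptavidin donor and anti-rabbit IgG acceptor beads.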
On the % scale 0 is the no-effect control and ±100 the full control effect; potency means the concentration at half of the fitted maximal effect.

Structure (SMILES) | activity, negative = inhibition | Potency
O=C1/C(=C\c2ccc3c(c2)OCO3)N2CCC1CC2 | 2.58% [at 59 µM] | –
COP(=O)(OC)C(NC(=O)c1ccc(C)cc1)C(Cl)(Cl)Cl (stereo not given) | 5.04% | –
O=C(c1cc(-c2ccncc2)nc2ccccc12)N1CCC2(CC1)OCCO2 | -0.255% [at 59 µM] | –
CCN1CC2C3CCC(C)(O3)C2C1 (stereo not given) | -1.34% | –
CN1CCN(C(=O)COc2ccc(C(C)(C)C)cc2Br)CC1 | -8.26% | –
O=c1c2ccccc2nc(-c2ccco2)n1-c1ccc(Br)cn1 | 11% [at 59 µM] | –
c1cc2c(cc1[C@H]1OC[C@H]3[C@@H]1CO[C@@H]3c1ccc3c(c1)OCO3)OCO2 | 39.6% [at 59 µM] | –
c1ccc(N2CC[C@@]3(CCCNC3)C2)nc1 | -39.9% [at 12.7 µM] | –
Cc1cc(C(=O)OCC(=O)Nc2c(F)cccc2F)c(C)n1C1CC1 | 2.06% | –
COc1ccc2c(c1O)-c1cccc3c1[C@@H](C2)N(C)CC3 | – | 7.94 µM (active)
CN1CCN(c2cc(N3CCNCC3)ccc2[N+](=O)[O-])CC1 | -17.5% [at 59 µM] | –
COc1cccc(N2C(=O)NC(=O)/C(=C\c3cn(C)c4ccccc34)C2=O)c1 | -16.1% | –
CC(C)c1ccc(O)c(CN2CCN(c3ccccc3)CC2)c1 | 1.64% | –
O=C(Nc1cccc2ccccc12)N1CCC2(CC1)OCCO2 | – | 50.1 µM (active)
COc1ccc(C2CC(c3cccs3)=NN2c2nc(C)c(C(C)=O)s2)cc1OC (stereo not given) | 25.5% | –
CN(C)C(=O)Oc1ccc2c(c1)O/C(=C\c1ccccc1)C2=O | -35.3% | –
CCCCC(=O)N/N=C/c1c(O)n(CCC2=CCCCC2)c(=O)[nH]c1=O | -31.3% | –
O=C(N/N=C/c1c(O)n(Cc2ccccc2)c(=O)[nH]c1=O)c1ccccc1 | -11.3% [at 59 µM] | –
CCCCC/C=C\C/C=C\C/C=C\C=C\[C@H](CCCC(=O)O)OO | 22.9% [at 59 µM] | –
CCN(CC)CCOC(=O)c1cc2cc(COC)ccc2o1 | – | 17.8 µM (active)
C=CCN1CCC2(C)c3cc(O)ccc3CC1[C@@H]2C (stereo not given in full) | 35.6% [at 59 µM] | –
CC(C)(O)c1[se]c2ccccc2c1I | -25.9% | –
CN(C)CCN(CC1CCCN(Cc2ccccc2F)C1)C(=O)Cc1ccc(F)c(F)c1 (stereo not given) | 21.8% | –
CC1=C2C(=O)C3C(CC=C4CC(OC5OC(O)C(O)C(O)C5CO)CCC43C)C2CCC12OC1CC(C)CNC1C2C (stereo not given) | -0.0918% | –
Clc1ccc2nc3c(c(-c4ccccc4)c2c1)CNCC3 | -15.8% [at 59 µM] | –

Structure (SMILES) | activity, negative = inhibition | Potency
CCOc1cc(N2CCOCC2)c(OCC)cc1NC(=O)C1=NN(c2cccc(C)c2)C(=O)CC1 | – | 11.2 µM (active)
c1ccc2sc(SNC3CCCCC3)nc2c1 | – | 1.78 µM (active)
CC(=NCc1ccc2c(c1)OCO2)c1c(O)[nH]c(=O)[nH]c1=O | -21.4% [at 12.7 µM] | –
c1ccc(CCNC2CCCCCC2)cc1 | – | 7.08 µM (active)
CCC(=NCCCO)c1c(O)n(-c2ccc(OC)cc2)c(=O)[nH]c1=O | 2.36% | –
CN(c1ccccc1)c1ccc([N+](=O)[O-])c2nonc12 | – | 15.8 µM (active)
Cc1ccc2c(c1)C1CN(C)CCC1N2C(=O)Cn1nnc(-c2ccccc2F)n1 (stereo not given) | -16.7% | –
COc1cc2c(cc1OC)[C@@H]1C(=O)c3ccc(O)c(CC=C(C)C)c3OC1CO2 (stereo not given in full) | -32.8% [at 2.33 µM] | –
Cc1c(C(=O)O)cccc1-n1c(C)cc(/C=C2\C(=O)NC(=O)N(c3ccc4c(c3)OCO4)C2=O)c1C | – | 28.2 µM (active)
CCC(C)C(=O)O[C@@H]1C[C@@]2(C)C(c3ccoc3)OC(=O)CC23OC2(C)O[C@@]14[C@@]1(C)C(CC(=O)OC)C5(C)CC1(O)C(O)(C5OC(=O)C1(C)OC1C)C(OC(C)=O)[C@@]34O2 (stereo not given in full) | -36.9% [at 2.33 µM] | –
CCCCCCN=C(CC)c1c(O)n(CCCC)c(=O)[nH]c1=O | -24.6% [at 12.7 µM] | –
Cc1cc2ccccn2c1C(C[N+](=O)[O-])c1c(F)cccc1Cl (stereo not given) | – | 44.7 µM (active)
O=C1C2(Cl)C3(Cl)C4(Cl)C(Cl)(Cl)C5(Cl)C3(Cl)C1(Cl)C5(Cl)C24Cl (stereo not given) | -1.92% [at 0.501 µM] | –
CCCCCn1c(=O)c(C(=O)Nc2c(C)n(C)n(-c3ccccc3)c2=O)c(O)c2ccccc21 | 14% [at 59 µM] | –
COc1cccc(-c2nc3ccc(N4CCN(C)CC4)cc3[nH]2)c1 | – | 44.7 µM (active)
CCOc1ccc(-c2cc(C)[n+](CCN(CC)CC)c(-c3ccc(OCC)cc3)c2)cc1 | 9.19% [at 59 µM] | –
COc1ccc(CCn2c(O)c(C=NCCCn3ccnc3)c(=O)[nH]c2=O)cc1OC | 21% | –
Cn1cc(/C=C/c2nc3ccccc3c(=O)n2-c2ccccc2)c2ccccc21 | -33.2% [at 59 µM] | –
CCOC(=O)C(O)(c1ccc(N)c(OC)c1)C(F)(F)F (stereo not given) | -7.69% [at 2.33 µM] | –
C[C@@]12CC[C@H]3[C@@H](CC[C@]4(O)C[C@H](O)CC[C@@]34C=O)[C@]1(O)CC[C@@H]2C1=CC(=O)OC1 | 21.4% [at 21.5 µM] | –
O=C(CCC(=O)N1C[C@H]2C[C@@H](C1)c1cccc(=O)n1C2)NCc1ccccc1C(F)(F)F | 12.2% [at 0.501 µM] | –
CN(C)CC1CCCCC1=O (stereo not given) | -0.643% [at 59 µM] | –
COC(=O)C1=C(c2ccccc2OCc2ccccc2)C[C@@H]2CC[C@H]1N2C(=O)NCc1ccc(OC)cc1 | -7.46% [at 2.33 µM] | –
COc1ccc(C2NCc3ccc4c(c3-n3cccc32)OCO4)cc1OC (stereo not given) | 0.908% [at 12.7 µM] | –
Cc1cc(C)cc(NC(=S)NC2CC3CCCC(C2)N3Cc2cccs2)c1 (stereo not given) | -45.2% [at 59 µM] | –
